Measurements reported in paper PMC12136788.
Changes are numbered by the printed parent chain. Over roughly 5,800 sequences, “enrichment r” has its median near 0.54; the highest 2% begin near 16. The entries come from a sample that favours the highest values as a whole.

B1: chr7:30424526:30425710:-|three_prime_utr|ENSG00000106100|control|control|control (ssRNA)
RNA: GGGAGUUCUACAGUCCGACGAUCAAACUCCCUAAGUACCCGCUACAAUUCUGCAGAAAAAGAAUGUGUCUUGCGAGCUGUUGUAGUUACAGUAAAUACACUGUGAAGAGACUUUAUUGCCUAUUAUAAUUAUUUUUAUCUGAACAACAGAGGAUUGAGCAUCA
B2: chr9:137457406:137457901:-|CDS|ENSG00000165802|control|control|control (ssRNA)
RNA: GGGAGUUCUACAGUCCGACGAUCCGCCUGUCCCUCGUCUCCAACGGCUGCUACGAGGGCAGCCUCUCAGAGGAGCCCAGCAUUAGGAAGCCCGCAGGCGAGGGCCCUCAGCCUCGAGUGUACACCAUCUCUGGGGAGCCUGCCCAACAGAGGAUUGAGCAUCA
B3: chr14:44928120:44928223:-|3pUTR|ENSG00000179454|unk|FALSE|unique (ssRNA)
RNA: GGGAGUUCUACAGUCCGACGAUCUAGUACAGCAGGCCUCCCAGUGCUGAUGUAAAUAUUUGAGCAGUGUUUAGUACCAUUCUUAGUGCAUAUUAAUUUUUUUAUAUAUCCUUAUAAUUUUAGUUUUUUAAGAUCUUUGCUUUUCAACAGAGGAUUGAGCAUCA
B4: chr9:21239001:21239365:-|three_prime_utr|ENSG00000228083|control|control|control (ssRNA)
RNA: GGGAGUUCUACAGUCCGACGAUCCAAAAUUUUCAAAUGUUUUCAGGAGUGUAAAGAAGCAUCAUGUAUACCUGUGCAGGCACUAGUCCUUUACAGAUGACCAUGCUGAUGUCUCCUUUCAUCUAUUUAUUUAAAUAUUUAUUUCAACAGAGGAUUGAGCAUCA
B5: chr7:127374855:127374969:-|CDS|ENSG00000048405|unk|total|mutant (ssRNA)
RNA: GGGAGUUCUACAGUCCGACGAUCCCCCGAAGCCAUAUAUCCAAGUGUGGACAAACGAGAAUAUAUUAUUAAGCCCGAACCCACCGAAACUAAUCAAAAUGCAGUAUUUCAAUAUAUUUCGAGGACUGAUAAUCCUAUUGAAGUCAACAGAGGAUUGAGCAUCA
B6: ENSG00000070961:be:win_4451|3pUTR|ENSG00000070961|bound_else_gene|NA|bound_elsewhere_windowed (ssRNA)
RNA: GGGAGUUCUACAGUCCGACGAUCGUUUUGAAGCAACUGUUUAAUUUUUAAAAUUUUUGAAAACUUGCUAAUAACCUUUUGUUCAGAAUUUAGUAGAUUGUUUAAUGCAGGACAUCAACUACAUAAUGAAAGAUGCUUGAAAUGCAACAGAGGAUUGAGCAUCA
B7: chr14:44928120:44928223:-|3pUTR|ENSG00000179454|unk|total|mutant (ssRNA)
RNA: B3 RNA with U24C, A25C, U71C, A72C, U83C, A84C, U120C, A121C
B8: ENSG00000039319:stop:overlap|stop_codon|ENSG00000039319|stop_codon|NA|stop_codon (ssRNA)
RNA: GGGAGUUCUACAGUCCGACGAUCCCAACUCUAGUUUACCAUUAGAAAUAGAAUUAGUGUUUUUCAUUAUAGAACAUCUUUUUUAGUGAAAGAAUGUGCCAUAUUACAUAUUGCAACCUAAUUUGUUAAAACUAACUCCAGCACCAACAGAGGAUUGAGCAUCA
B9: chr6:89631235:89631336:+|3pUTR|ENSG00000135299|msi1|FALSE|unique (ssRNA)
RNA: GGGAGUUCUACAGUCCGACGAUCUGAAGUUUGAAAGCUCAGAUUAAGCAAGCCAUGCCAAGAAACUGGACGAUGUGUAAGCCUAGACUCUAAAAUUCAAGAUGUGUGAAAUAAUAUAAGUCAAAAGCAAGAAAAACGUAAUCCCAACAGAGGAUUGAGCAUCA
B10: chr2:224511460:224511569:-|CDS|ENSG00000036257|unk|FALSE|bound_elsewhere (ssRNA)
RNA: GGGAGUUCUACAGUCCGACGAUCGAAAGCCAGAAAUUUUUAGCAGAAAAUAGUGCUUCAGUAUAUAUAAAGAAAGUAGAAGCUAGAAUUAAUGAAGAAAUAGAACGAGUGAUGCACUGCCUUGACAAAUCAACGGAAGAACCACAACAGAGGAUUGAGCAUCA
B11: chr2:224511460:224511569:-|CDS|ENSG00000036257|unk|total|mutant (ssRNA)
RNA: B10 RNA with U40C, A41C, U50C, A51C, U76C, A77C, U83C, A84C, U100C, A101C
B12: chr7:127374855:127374969:-|CDS|ENSG00000048405|unk|FALSE|unique (ssRNA)
RNA: B5 RNA with C26U, C27A, C74U, C75A, C83U, C84A
B13: chr10:62095068:62095169:+|3pUTR|ENSG00000150347|msi1|FALSE|unique (ssRNA)
RNA: GGGAGUUCUACAGUCCGACGAUCCCAUUUGCUUCAAUUAAUUAUUUACCUUCCUGUGGAAUAAUAUAUAUAUAUAUAUUUAAUAGAACCAUAGAUAGACUAGUAGAAUUUAGAUUAUAAAUGUGUGAGUGCAGAUUAUCCUGCCAACAGAGGAUUGAGCAUCA
B14: chr10:62095068:62095169:+|3pUTR|ENSG00000150347|msi1|total|mutant (ssRNA)
RNA: GGGAGUUCUACAGUCCGACGAUCCCAUUUGCUUCAAUUAAUUAUUUACCUUCCUGUGGAAUAAUAUAUAUAUAUAUAUUUAACCGAACCACCGACCGACCCGCCGAAUUCCGAUUAUAAAUGUGUGAGUGCAGAUUAUCCUGCCAACAGAGGAUUGAGCAUCA

biological target: MSI1 full-length (mouse, UniProt Q61474 1-362); assay: nsRBNS (natural sequence RNA bind-n-seq); RBNS binding buffer (assumed for nsRBNS): 25 mM Tris pH 7.5, 150 mM KCl, 3 mM MgCl2, 0.01% Triton X-100, 500 ug/ml BSA, 20 U/ml SUPERase-In, 4 C; UNK is unkempt and MSI1 is Musashi-1; names of the RNAs are library labels; protein concentration not given here; high values mean tight binding
Sequence (Q61474 whole entry): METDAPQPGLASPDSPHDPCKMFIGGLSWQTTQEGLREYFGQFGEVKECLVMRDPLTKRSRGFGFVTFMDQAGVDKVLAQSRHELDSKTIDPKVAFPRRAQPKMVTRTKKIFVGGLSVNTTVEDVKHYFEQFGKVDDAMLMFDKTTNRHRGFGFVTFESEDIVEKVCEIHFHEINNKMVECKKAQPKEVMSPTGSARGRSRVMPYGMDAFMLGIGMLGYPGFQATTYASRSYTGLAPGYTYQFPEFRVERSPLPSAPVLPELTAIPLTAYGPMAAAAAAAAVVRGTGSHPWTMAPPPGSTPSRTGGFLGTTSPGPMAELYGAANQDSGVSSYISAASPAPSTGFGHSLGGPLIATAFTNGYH

In order of falling binding signal:
1. B10  36.5 enrichment R
2. B3  35.6 enrichment R
3. B12  28.2 enrichment R
4. B13  21.1 enrichment R
5. B14  9.42 enrichment R
6. B7  8.16 enrichment R
7. B1  3.46 enrichment R
8. B8  0.848 enrichment R
9. B6  0.619 enrichment R
10. B5  0.508 enrichment R
11. B4  0.493 enrichment R
12. B11  0.432 enrichment R
13. B2  0.4 enrichment R
14. B9  0.258 enrichment R
